A short description of assay [1]: viability rescue of complex I mutant cybrids, primary screen, cell-based, galactose medium, ATP luminescence (AID 1645843;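 active = z-score of at least 1.8 in each of two replicates, scored against plate mean and spread of sample wells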;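 also: positive z means more ATP and so rescue of galactose-driven cybrid death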). The settings on record: complex I mutant cybrid cells, 72 h, stronger effect = higher value.
Assay [2] in a line: LFS_MB_P medulloblastoma growth inhibition, cell-based, chromothripsis tumors, cisplatin or BGB combos (AID 1671449).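 Also: cells exposed for 96 hours; 0% = vehicle DMSO and 100% = killing by high DMSO.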 The settings on record: LFS_MB_P medulloblastoma cells.
Assay [3] is described as follows: HDN33 neuroblastoma growth inhibition, cell-based, chromothripsis tumors, cisplatin or BGB combos (AID 1671450).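 Also: cells exposed to compound for four days; 0% = vehicle DMSO and 100% = cell killing by high DMSO.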 The settings on record: HDN33 neuroblastoma cells, stronger effect = higher value.
The nature of assay [4]: ICB984 medulloblastoma cell growth inhibition, synergistic combos for chromothripsis tumors, cisplatin or BGB combos (AID 1671451; call rule not given here;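 also: cells exposed for 96 hours before readout; 0% = vehicle DMSO and 100% = killing by high DMSO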). The settings on record: ICB984 medulloblastoma cells, drug combinations, stronger effect = higher value.
Assay [5] in a line: LFS_MB_1R medulloblastoma cell growth inhibition, synergistic combos for chromothripsis tumors, cisplatin or BGB combos (AID 1671452).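 Also: cells exposed for 96 hours before readout.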 Conditions: LFS_MB_1R medulloblastoma cells, stronger effect = higher value.
Assay [6] is described as follows: HTB85 osteosarcoma cell growth inhibition, synergistic combos for chromothripsis tumors, BGB or cisplatin IC20 combos (AID 1671453).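 Also: cells exposed for 96 hours before readout; 0% = vehicle DMSO and 100% = high DMSO killing control.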 The settings on record: HTB85 osteosarcoma cells, drug combinations, stronger effect = higher value.
Assay [7] can be described thus: CRL2098 osteosarcoma cell growth inhibition, synergistic combos for chromothripsis tumors, BGB or cisplatin IC20 combos (AID 1671454).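 Also: cells exposed for 96 h before readout; 0% = vehicle DMSO and 100% = killing by high DMSO.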 Conditions: CRL2098 osteosarcoma cells, drug combinations, stronger effect = higher value.
A short description of assay [8]: HD-MB03 medulloblastoma cell growth inhibition, synergistic combos for chromothripsis tumors, BGB or cisplatin IC20 combos (AID 1671455; in the data active = inhibition above about 83%;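 also: 0% = vehicle DMSO and 100% = high DMSO as cytotoxic control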). Conditions: HD-MB03 medulloblastoma cells, stronger effect = higher value.
Assay [9] can be described thus: UWB1.289 ovarian carcinoma cell growth inhibition, synergistic combos for chromothripsis tumors, BGB or cisplatin combos (AID 1671456).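 Also: cells exposed to compound for four days; 0% = vehicle DMSO and 100% = killing by high DMSO.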 Conditions: UWB1.289 ovarian carcinoma cells, stronger effect = higher value.
Assay [10] is described as follows: LFS_MB_2R medulloblastoma cell growth inhibition, synergistic combos for chromothripsis tumors, cisplatin combos (AID 1671457).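 Also: cells exposed to compound for four days before readout.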 The settings on record: LFS_MB_2R medulloblastoma cells, stronger effect = higher value.
The nature of assay [11]: MDA-MB-436 breast carcinoma cell growth inhibition, synergistic combos for chromothripsis tumors, BGB or cisplatin combos (AID 1671458; call rule not given here;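 also: cells exposed for 96 hours; 0% = vehicle DMSO and 100% = killing by high DMSO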). The settings on record: MDA-MB-436 breast carcinoma growth inhibition, drug combinations, stronger effect = higher value.
A short description of assay [12]: UWB1.289_BRCA1 ovarian cancer growth, cell-based, BGB or cisplatin combinations (AID 1671459). Conditions: UWB1.289 BRCA1 ovarian carcinoma, drug combinations, stronger effect = higher value.
The nature of assay [13]: human astrocyte viability loss, single and combined drugs, cytotoxicity control for chromothriptic childhood tumor combination screen, cell-based, BGB or cisplatin IC20 combos (AID 1671460).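 Also: cells exposed to compounds for 96 hours before viability readout; 0% = vehicle and 100% = killing control.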 Conditions: Human astrocytes, drug combinations, stronger effect = higher value.
The nature of assay [14]: growth inhibition of BT084 medulloblastoma cells, cell-based, ICGC_MB145, cisplatin and BGB IC40 combos (AID 1671461).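 Also: cells exposed to drugs for 96 hours; 0% = vehicle DMSO and 100% = high DMSO full killing control.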 The settings on record: drug combinations, stronger effect = higher value.
Assay [15] is described as follows: growth inhibition of RCMB18 medulloblastoma cells, cell-based, cisplatin and BGB IC40 combos (AID 1671462).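 Also: cells exposed to compound for four days.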 The settings on record: stronger effect = higher value.
The nature of assay [16]: growth inhibition of CRL1545 osteosarcoma cells, cell-based, cisplatin and BGB IC20 combos (AID 1671464).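 Also: cells exposed to compound for 96 hours before readout; 0% = vehicle DMSO and 100% = high DMSO killing control.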 The settings on record: stronger effect = higher value.
Setting [17] is: measured here: combination with BGB IC40, at 0.05 µM.
The mark [18] stands for this setting: measured here: with BGB IC20 combination, at 0.5 µM.
The mark [19] stands for this setting: measured here: with cisplatin IC20 combination, at 0.5 µM.
Where [20] appears, read: measured here: combination with cisplatin, at 0.5 µM.
Setting [21] is: measured here: combination with cisplatin, at 5 µM.

Active and inactive are the calls of the source. Rule as the data show it, unless noted: active = inhibition above about 80%; inactive = the rest.

As to `Cc1ccccc1-c1noc(C2CC(C(C)C)=NO2)n1` (stereo not given), in [1], the z-score was 1.73 (inactive).

Regarding `CCN(C)Cc1ccc(-c2nc(C(F)(F)F)c(C)c(=O)[nH]2)cc1`, the z-score in [1] is 0.97 (inactive).

As for `CC(C)c1ccc(-c2cc(=O)c3ccccc3o2)cc1`, the inhibition in assay [2] (at 0.5 µM, stronger effect = higher value) was -1.02% (inactive); in assay [2] (measured here: combination with BGB IC20, at 0.005 µM) it was -13.4%; in assay [2] (measured here: combination with BGB IC40, at 0.005 µM), -27.4%; in assay [2] (setting [17]), 8.34%; in assay [2] (measured here: combination with cisplatin, at 0.5 µM, stronger effect = higher value), 64.5%; in [2] (measured here: combination with cisplatin, at 5 µM, stronger effect = higher value), 60.2%. In addition, the inhibition was 30.8% in assay [3] (BGB combo, at 5 µM); -12.3% (inactive) in assay [3] (at 0.5 µM); 30.4% in assay [3] (cisplatin combo, at 5 µM); -6.46% in assay [3] (setting [18]); -22.2% in assay [3] (setting [19]); 42.1% in [3] (single agent, at 5 µM). The inhibition in assay [4] (BGB IC20 combo, at 0.005 µM) is 5.4%; in assay [4] (BGB IC40 combo, at 0.005 µM), -31.5%; in assay [4] (BGB IC40 combo, at 0.05 µM), 14.8%; in assay [4] (at 0.5 µM) it was -18.8% (inactive); in assay [4] (cisplatin combo, at 0.05 µM) it was 11.4%; in assay [4] (cisplatin combo, at 0.5 µM) it was -24.5%. Also, the inhibition was -45% in assay [4] (cisplatin combo, at 5 µM); -10.3% in [4] (measured here: 5 uM single agent, at 5 µM); -36.4% (inactive) in assay [5] (at 0.5 µM); -28.3% in assay [5] (setting [17]); -81.6% in [5] (setting [20]); 18.3% in assay [5] (setting [21]). For the same molecule, the inhibition in [6] (at 0.5 µM) was -40.2% (inactive); in assay [6] (measured here: with BGB IC20, at 0.5 µM) it was -39.8%; in [6] (measured here: with BGB IC20, at 5 µM) it was 1.8%; in assay [6] (measured here: with cisplatin IC20, at 0.5 µM), -59.9%; in [6] (measured here: with cisplatin IC20, at 5 µM) it was 17.5%; in assay [6] (single agent, at 5 µM), 16.9%. Besides, the inhibition in assay [7] (at 0.5 µM) is -58.5% (inactive); in [7] (measured here: combination with BGB at IC20, at 0.5 µM) it was -35.3%; in [7] (measured here: combination with cisplatin at IC20, at 0.5 µM), -37.3%; in assay [8] (at 0.5 µM) it was -10% (inactive); in assay [8] (measured here: combo with BGB at IC20, at 0.5 µM), -14%; in [8] (measured here: combo with cisplatin at IC20, at 0.5 µM), -4.48%. Moreover, the inhibition is -15.3% (inactive) in assay [9] (at 0.5 µM); -31.9% in [9] (measured here: inhibition with BGB combination, at 0.05 µM); -16.9% in [9] (measured here: inhibition with cisplatin combination, at 0.05 µM); -14.3% (inactive) in assay [10] (at 0.5 µM); -16.1% in [10] (setting [20]); 41.6% in assay [10] (setting [21]). Moreover, the inhibition was -11.1% (inactive) in assay [11] (at 0.5 µM); -14.1% in assay [11] (measured here: BGB combination, at 0.5 µM); 27.2% in [11] (measured here: BGB combination, at 5 µM); -11.6% in assay [11] (measured here: cisplatin combination, at 0.5 µM); 22.8% in [11] (measured here: cisplatin combination, at 5 µM); 43.9% in [12] (BGB combination, concentration series, at 5 µM). Also, the inhibition in [12] (at 0.5 µM) was -16.7% (inactive); in assay [12] (cisplatin combination, concentration series, at 5 µM), 32.9%; in assay [13] (at 0.5 µM), -3.03% (inactive); in [13] (measured here: combo with BGB IC20, at 0.5 µM), 2.13%; in assay [13] (measured here: combo with cisplatin IC20, at 0.5 µM) it was -6.48%; in [14] (at 0.5 µM), -10.1% (inactive). In addition, the inhibition was -5.92% in [14] (cisplatin combination, at 0.5 µM); 41.9% in assay [14] (cisplatin combination, at 5 µM); -23.7% in [14] (measured here: BGB IC40 combination 0.05 uM, at 0.05 µM); 42.7% in [14] (single agent, at 5 µM); -14% (inactive) in [15] (at 0.5 µM); 35.3% in assay [15] (cisplatin combo, at 5 µM). Moreover, the inhibition in [15] (measured here: BGB IC40 combination, at 0.05 µM) is -32.1%; in assay [15] (setting [20]), -17.3%; in [15] (single agent, at 5 µM), 35%; in assay [16] (at 0.5 µM) it was -29.6% (inactive); in assay [16] (setting [18]) it was -34%; in assay [16] (setting [19]), -27.5%. For the same molecule, the inhibition in assay [16] (single agent, at 0.05 µM) was -43.4%; in assay [16] (single agent, at 5 µM), 26.5%.

For orientation: inhibition means the relative decrease from the control value, in per cent.

The values above are taken from PubChem BioAssay.
